The source of these data is PMC7862700, “An all-to-all approach to the identification of sequence-specific readers for epigenetic DNA modifications on cytosine”.

Holding throughout (assay): DAPPL (digital affinity profiling via proximity ligation, sequencing); 10 mM Tris-HCl pH 7.5, 50 mM NaCl, 1 mM DTT, 4% glycerol, room temperature, 30 min; GST-TFs on glutathione beads, 16-mer random dsDNA library, 0.1% formaldehyde crosslink after washing; high values mean tight binding
One test deals with T1, FLI1 (Homo sapiens, UniProt Q01543 1-452).
T1 sequence: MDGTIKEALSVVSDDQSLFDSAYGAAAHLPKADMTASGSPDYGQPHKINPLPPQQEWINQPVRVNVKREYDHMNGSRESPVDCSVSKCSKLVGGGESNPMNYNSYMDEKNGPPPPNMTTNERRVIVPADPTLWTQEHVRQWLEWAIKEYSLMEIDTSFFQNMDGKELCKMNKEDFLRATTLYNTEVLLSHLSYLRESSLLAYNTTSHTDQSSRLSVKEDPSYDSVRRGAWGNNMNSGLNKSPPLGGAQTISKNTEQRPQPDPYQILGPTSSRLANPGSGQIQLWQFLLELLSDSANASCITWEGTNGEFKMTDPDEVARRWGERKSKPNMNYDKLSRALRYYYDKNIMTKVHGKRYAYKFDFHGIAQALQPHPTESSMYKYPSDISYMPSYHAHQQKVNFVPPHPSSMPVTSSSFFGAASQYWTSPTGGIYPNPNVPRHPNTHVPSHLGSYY
The following applies: protein: recombinant; tags: N-terminal GST; dsDNA, one strand shown. The gist of the method: (§1)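 After expression in yeast as GST fusions, human transcription factors were bound to glutathione beads, DNA-barcoded and mixed with a tag-only sample. The pools were incubated with 200 nmole of a 16-mer random double-stranded DNA library in Tris/NaCl/DTT/glycerol buffer (30 min, room temperature), washed and crosslinked with 0.1% formaldehyde. Proximity ligation with BsaI/T4 ligase ran for 1 h at 37 °C, before PCR amplification and sequencing on an Illumina NextSeq500. Binding signal is a hexamer's read frequency for a factor divided by its frequency for the tag-only sample.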

In another test the target is T2, ELK1 (Homo sapiens, UniProt P19419 1-428).
T2 sequence: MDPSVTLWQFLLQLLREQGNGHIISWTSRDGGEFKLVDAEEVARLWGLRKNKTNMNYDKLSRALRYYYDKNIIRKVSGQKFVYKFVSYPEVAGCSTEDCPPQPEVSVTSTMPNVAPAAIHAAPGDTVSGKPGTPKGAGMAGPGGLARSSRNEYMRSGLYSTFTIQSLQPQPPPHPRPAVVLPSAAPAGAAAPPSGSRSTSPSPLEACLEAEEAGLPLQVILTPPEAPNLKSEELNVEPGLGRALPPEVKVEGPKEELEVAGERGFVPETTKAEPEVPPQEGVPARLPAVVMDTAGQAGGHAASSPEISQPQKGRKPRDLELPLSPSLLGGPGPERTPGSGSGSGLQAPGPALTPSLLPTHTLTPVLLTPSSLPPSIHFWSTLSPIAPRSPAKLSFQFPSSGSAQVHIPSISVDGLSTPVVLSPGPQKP
The conditions noted are these: protein: recombinant; tags: N-terminal GST; dsDNA, one strand shown. The gist of the method:
as §1

The target of another test is T3, GABPA (Homo sapiens, UniProt Q06546 1-454).
T3 sequence: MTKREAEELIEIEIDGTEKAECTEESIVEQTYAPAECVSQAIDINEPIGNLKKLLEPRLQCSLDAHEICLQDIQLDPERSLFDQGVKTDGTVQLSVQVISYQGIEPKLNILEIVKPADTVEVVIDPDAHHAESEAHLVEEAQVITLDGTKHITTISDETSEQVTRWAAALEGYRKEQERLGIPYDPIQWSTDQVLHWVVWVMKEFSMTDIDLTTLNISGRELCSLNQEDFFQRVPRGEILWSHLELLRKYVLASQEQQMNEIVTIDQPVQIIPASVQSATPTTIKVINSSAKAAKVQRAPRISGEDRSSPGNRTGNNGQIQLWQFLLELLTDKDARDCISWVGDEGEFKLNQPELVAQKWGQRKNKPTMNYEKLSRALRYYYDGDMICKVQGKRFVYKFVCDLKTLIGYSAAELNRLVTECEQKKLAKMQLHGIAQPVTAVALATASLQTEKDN
The following applies: protein: recombinant; tags: N-terminal GST; dsDNA, one strand shown. A digest of the protocol: as §1

The next test addresses T4, ERG (Homo sapiens, UniProt P11308 1-479).
T4 sequence: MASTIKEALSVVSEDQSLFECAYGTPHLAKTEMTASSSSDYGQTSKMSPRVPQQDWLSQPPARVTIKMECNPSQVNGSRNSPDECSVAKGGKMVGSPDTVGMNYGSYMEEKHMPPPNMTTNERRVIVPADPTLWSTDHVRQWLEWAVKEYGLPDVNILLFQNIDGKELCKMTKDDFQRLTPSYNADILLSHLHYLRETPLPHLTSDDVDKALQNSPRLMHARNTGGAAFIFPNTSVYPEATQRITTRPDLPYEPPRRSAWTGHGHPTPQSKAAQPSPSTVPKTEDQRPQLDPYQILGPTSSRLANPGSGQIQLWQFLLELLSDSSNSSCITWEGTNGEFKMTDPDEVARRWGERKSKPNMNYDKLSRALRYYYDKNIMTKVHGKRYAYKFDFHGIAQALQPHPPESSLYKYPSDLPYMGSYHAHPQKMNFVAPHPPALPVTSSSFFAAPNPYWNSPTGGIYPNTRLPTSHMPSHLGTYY
The conditions noted are these: protein: recombinant; tags: N-terminal GST; dsDNA, one strand shown. The gist of the method:
as §1

In a further test the target is ELF1 (Homo sapiens, UniProt P32519 1-619). The conditions noted are these: protein: recombinant; tags: N-terminal GST; dsDNA, one strand shown. The gist of the method: as §1
The target in the next test is T5, EHF (Homo sapiens, UniProt Q9NZC4 1-300).
T5 sequence: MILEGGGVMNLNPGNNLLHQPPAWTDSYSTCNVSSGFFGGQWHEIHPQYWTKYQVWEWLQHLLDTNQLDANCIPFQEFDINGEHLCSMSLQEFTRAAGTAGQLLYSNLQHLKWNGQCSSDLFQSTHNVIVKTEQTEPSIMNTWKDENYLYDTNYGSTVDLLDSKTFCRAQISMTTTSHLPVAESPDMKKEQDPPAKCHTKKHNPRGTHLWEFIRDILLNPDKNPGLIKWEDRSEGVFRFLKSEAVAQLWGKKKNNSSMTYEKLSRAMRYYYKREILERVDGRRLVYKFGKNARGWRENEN
The following applies: protein: recombinant; tags: N-terminal GST; dsDNA, one strand shown. A digest of the protocol:
as §1

For another test, the target named is SPI1 (Homo sapiens, UniProt P17947 1-270). The following applies: protein: recombinant; tags: N-terminal GST; dsDNA, one strand shown. A digest of the protocol:
as §1

Another test deals with SPIB (Homo sapiens, UniProt Q01892 1-262). The following applies: protein: recombinant; tags: N-terminal GST; dsDNA, one strand shown. A digest of the protocol:
as §1

Another test addresses T6, ELK3 (Homo sapiens, UniProt P41970 1-407).
T6 sequence: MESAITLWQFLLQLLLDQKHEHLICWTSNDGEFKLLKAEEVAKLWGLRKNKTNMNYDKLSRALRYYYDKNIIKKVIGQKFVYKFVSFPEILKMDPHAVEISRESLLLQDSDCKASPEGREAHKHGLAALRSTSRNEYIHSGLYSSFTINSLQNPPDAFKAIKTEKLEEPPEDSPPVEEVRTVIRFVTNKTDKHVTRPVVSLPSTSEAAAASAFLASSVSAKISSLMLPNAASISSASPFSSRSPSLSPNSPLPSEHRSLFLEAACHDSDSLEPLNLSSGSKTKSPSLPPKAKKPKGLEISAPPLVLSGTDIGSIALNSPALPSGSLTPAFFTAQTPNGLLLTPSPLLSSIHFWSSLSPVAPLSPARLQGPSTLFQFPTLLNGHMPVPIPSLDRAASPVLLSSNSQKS
The conditions noted are these: protein: recombinant; tags: N-terminal GST; dsDNA, one strand shown. A digest of the protocol: as §1

For a further test, the target named is T7, FEV (Homo sapiens, UniProt Q99581 1-238).
T7 sequence: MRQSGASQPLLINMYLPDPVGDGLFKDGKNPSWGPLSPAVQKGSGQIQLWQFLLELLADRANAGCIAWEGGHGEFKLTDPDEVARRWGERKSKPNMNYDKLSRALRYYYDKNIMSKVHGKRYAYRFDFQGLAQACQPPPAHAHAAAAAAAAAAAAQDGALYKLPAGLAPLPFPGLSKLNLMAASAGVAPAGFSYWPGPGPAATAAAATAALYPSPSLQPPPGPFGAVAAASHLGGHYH
The conditions noted are these: protein: recombinant; tags: N-terminal GST; dsDNA, one strand shown. A digest of the protocol: as §1

A further test has as its target ETV5 (Homo sapiens, UniProt P41161 1-510). The conditions noted are these: protein: recombinant; tags: N-terminal GST; dsDNA, one strand shown. The gist of the method:
as §1

For another test, the target named is HSF1 (Homo sapiens, UniProt Q00613 1-529). The following applies: protein: recombinant; tags: N-terminal GST; chain copies: 3; dsDNA, one strand shown. A digest of the protocol: as §1
The next test concerns the target T8, SPIC (Homo sapiens, UniProt Q8N5J4 1-248).
T8 sequence: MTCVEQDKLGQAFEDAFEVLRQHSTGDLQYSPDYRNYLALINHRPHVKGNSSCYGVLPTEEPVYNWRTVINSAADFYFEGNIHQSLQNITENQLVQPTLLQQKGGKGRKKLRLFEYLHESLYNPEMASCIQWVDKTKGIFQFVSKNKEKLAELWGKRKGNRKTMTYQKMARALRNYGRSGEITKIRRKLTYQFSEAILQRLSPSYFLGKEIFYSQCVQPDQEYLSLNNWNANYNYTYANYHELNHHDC
The conditions noted are these: protein: recombinant; tags: N-terminal GST; dsDNA, one strand shown. The gist of the method: as §1

A further test deals with ELF4 (Homo sapiens, UniProt Q99607 1-663). The following applies: protein: recombinant; tags: N-terminal GST; dsDNA, one strand shown. A digest of the protocol:
as §1

In the next test the target is T9, ELK4 (Homo sapiens, UniProt P28324-2 1-405).
T9 sequence: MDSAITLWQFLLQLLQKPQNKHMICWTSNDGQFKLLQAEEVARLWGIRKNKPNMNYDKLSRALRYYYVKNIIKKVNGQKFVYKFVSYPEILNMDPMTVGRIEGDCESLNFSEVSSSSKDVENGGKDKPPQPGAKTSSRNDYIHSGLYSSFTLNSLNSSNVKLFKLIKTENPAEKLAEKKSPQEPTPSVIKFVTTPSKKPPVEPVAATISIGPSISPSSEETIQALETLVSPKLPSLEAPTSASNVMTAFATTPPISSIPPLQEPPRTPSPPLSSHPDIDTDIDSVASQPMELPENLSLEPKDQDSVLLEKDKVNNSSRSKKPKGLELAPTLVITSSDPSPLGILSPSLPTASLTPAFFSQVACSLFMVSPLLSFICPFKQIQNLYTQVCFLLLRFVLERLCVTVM
The following applies: protein: recombinant; tags: N-terminal GST; dsDNA, one strand shown. The gist of the method:
as §1

Another test concerns the target T10, ETV2 (Homo sapiens, UniProt O00321 1-342).
T10 sequence: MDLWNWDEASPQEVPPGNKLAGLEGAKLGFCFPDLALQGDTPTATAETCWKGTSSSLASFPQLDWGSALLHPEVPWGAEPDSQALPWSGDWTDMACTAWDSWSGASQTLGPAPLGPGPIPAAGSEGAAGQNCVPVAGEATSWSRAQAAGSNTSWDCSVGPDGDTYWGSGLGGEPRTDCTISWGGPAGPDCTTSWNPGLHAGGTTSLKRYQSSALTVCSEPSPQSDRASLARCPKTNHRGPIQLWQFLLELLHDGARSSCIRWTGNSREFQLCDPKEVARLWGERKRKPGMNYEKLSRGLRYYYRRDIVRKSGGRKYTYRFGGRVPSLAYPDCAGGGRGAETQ
The following applies: protein: recombinant; tags: N-terminal GST; dsDNA, one strand shown. The gist of the method: as §1

The target in another test is T11, ELF3 (Homo sapiens, UniProt P78545 1-371).
T11 sequence: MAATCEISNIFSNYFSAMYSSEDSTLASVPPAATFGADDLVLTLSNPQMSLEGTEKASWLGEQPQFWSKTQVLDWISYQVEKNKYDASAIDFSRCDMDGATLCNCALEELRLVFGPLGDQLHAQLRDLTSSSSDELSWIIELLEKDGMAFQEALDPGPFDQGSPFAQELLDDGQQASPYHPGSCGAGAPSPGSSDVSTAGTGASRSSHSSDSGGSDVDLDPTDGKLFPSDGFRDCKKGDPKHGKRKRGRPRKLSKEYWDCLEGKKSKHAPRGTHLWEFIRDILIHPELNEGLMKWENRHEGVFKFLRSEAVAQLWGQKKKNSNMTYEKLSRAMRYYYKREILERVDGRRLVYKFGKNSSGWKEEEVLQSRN
The following applies: protein: recombinant; tags: N-terminal GST; dsDNA, one strand shown. A digest of the protocol: as §1

The target in another test is ETV1 (Homo sapiens, UniProt P50549 1-477). The conditions noted are these: protein: recombinant; tags: N-terminal GST; dsDNA, one strand shown. A digest of the protocol: as §1
Chain of ETV1 (P50549 whole entry): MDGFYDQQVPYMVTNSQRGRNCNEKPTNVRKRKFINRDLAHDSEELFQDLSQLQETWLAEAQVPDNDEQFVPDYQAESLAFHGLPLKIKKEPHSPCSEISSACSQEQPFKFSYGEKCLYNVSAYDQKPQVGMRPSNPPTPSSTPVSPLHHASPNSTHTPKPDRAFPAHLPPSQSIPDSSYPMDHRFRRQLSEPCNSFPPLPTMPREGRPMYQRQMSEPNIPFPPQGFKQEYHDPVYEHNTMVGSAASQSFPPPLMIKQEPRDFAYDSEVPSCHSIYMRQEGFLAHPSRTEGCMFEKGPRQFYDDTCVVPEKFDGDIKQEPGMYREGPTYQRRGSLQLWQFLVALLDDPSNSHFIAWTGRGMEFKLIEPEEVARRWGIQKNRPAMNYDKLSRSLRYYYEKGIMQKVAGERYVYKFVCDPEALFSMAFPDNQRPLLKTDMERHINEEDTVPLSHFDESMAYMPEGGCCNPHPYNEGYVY

Chain of ELF4 (Q99607 whole entry): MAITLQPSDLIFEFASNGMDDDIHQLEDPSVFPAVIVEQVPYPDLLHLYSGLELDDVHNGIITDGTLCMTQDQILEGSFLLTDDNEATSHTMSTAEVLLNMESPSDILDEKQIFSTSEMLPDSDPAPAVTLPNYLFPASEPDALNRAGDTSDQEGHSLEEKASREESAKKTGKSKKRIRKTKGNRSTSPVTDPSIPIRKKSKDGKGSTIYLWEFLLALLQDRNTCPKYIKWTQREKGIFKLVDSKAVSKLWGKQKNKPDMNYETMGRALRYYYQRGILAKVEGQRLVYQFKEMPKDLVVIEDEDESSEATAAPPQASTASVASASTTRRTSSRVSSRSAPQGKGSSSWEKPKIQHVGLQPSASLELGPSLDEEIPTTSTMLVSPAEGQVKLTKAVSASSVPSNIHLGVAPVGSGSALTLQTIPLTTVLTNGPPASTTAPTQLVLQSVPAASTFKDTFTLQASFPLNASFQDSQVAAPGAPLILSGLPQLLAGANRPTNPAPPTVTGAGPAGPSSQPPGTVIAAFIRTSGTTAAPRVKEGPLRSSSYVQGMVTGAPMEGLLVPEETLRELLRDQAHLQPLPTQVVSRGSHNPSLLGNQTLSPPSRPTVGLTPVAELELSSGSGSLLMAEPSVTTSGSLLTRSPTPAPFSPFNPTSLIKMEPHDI
Chain of ETV5 (P41161 whole entry): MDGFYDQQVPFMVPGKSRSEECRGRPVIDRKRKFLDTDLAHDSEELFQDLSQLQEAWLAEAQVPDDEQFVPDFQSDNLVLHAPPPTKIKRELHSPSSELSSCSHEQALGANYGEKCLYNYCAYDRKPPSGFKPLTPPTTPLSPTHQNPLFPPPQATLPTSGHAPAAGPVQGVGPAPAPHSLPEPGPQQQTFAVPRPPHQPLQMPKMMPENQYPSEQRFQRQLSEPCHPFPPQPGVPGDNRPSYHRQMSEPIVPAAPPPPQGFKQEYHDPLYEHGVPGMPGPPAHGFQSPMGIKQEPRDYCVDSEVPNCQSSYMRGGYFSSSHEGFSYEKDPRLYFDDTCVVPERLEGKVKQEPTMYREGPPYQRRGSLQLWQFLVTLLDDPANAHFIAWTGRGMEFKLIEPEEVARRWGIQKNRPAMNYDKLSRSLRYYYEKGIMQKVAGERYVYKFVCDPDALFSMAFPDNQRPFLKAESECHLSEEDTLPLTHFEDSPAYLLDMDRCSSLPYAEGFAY
Chain of SPIB (Q01892 whole entry): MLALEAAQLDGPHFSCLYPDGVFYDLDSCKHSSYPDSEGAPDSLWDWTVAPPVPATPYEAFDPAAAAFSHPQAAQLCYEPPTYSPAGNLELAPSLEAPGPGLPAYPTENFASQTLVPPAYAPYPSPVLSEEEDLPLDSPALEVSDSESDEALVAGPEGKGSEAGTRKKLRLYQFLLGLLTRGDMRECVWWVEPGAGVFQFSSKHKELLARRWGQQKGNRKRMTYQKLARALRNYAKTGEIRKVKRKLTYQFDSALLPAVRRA
Chain of ELF1 (P32519 whole entry): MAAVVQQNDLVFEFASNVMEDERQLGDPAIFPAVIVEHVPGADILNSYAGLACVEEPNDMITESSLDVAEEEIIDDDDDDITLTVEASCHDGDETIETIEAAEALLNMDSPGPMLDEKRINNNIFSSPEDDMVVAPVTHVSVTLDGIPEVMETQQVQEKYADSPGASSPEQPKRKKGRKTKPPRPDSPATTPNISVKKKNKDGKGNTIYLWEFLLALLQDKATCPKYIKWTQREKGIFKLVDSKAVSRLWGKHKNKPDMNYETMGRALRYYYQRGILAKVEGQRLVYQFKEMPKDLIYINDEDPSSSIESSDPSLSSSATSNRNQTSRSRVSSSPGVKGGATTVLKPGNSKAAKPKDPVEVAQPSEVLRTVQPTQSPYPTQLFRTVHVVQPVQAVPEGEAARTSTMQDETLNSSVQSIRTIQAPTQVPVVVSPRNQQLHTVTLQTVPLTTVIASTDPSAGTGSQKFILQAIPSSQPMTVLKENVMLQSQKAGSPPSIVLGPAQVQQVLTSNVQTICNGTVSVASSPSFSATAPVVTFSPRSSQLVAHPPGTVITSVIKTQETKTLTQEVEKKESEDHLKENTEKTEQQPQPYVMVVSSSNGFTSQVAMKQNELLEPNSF
Chain of HSF1 (Q00613 whole entry): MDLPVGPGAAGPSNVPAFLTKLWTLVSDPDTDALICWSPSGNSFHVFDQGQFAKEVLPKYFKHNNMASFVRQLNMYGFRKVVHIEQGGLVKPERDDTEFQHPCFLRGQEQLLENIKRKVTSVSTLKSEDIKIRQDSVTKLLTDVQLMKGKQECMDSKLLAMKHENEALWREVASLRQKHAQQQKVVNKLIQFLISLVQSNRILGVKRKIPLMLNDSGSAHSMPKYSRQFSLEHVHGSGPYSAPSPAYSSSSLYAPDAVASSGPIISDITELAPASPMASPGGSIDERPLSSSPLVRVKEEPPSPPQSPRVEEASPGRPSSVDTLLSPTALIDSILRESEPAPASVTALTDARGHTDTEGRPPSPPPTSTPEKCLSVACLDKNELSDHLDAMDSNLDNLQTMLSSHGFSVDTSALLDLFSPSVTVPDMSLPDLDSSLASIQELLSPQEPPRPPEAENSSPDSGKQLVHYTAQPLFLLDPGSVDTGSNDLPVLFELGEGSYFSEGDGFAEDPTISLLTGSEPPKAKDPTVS

GAAACA: the binding signal in the test with FLI1 is 1.38 fold enrichment (6-mer frequency, TF over GST control); in the test with ELK1 it was 1.4 fold enrichment (6-mer frequency, TF over GST control); with GABPA it was 1.22 fold enrichment (6-mer frequency, TF over GST control); with ERG, 1.32 fold enrichment (6-mer frequency, TF over GST control); with ELF1, 1.35 fold enrichment (6-mer frequency, TF over GST control); in the test with EHF, 1.45 fold enrichment (6-mer frequency, TF over GST control). Besides, the binding signal with SPI1 is 1.3 fold enrichment (6-mer frequency, TF over GST control); with SPIB, 1.36 fold enrichment (6-mer frequency, TF over GST control); with ELK3, 1.38 fold enrichment (6-mer frequency, TF over GST control); with FEV it was 1.33 fold enrichment (6-mer frequency, TF over GST control); with ETV5, 1.46 fold enrichment (6-mer frequency, TF over GST control); with HSF1, 1.22 fold enrichment (6-mer frequency, TF over GST control). For the same sequence, the binding signal with SPIC is 1.38 fold enrichment (6-mer frequency, TF over GST control); with ELF4, 1.3 fold enrichment (6-mer frequency, TF over GST control); with ELK4, 1.22 fold enrichment (6-mer frequency, TF over GST control); in the test with ETV2, 1.44 fold enrichment (6-mer frequency, TF over GST control); in the test with ELF3, 1.52 fold enrichment (6-mer frequency, TF over GST control); in the test with ETV1, 1.26 fold enrichment (6-mer frequency, TF over GST control).
